# Screening data deposited in PubChem BioAssay by National Center for Advancing Translational Sciences (NCATS).
# Only some compounds are listed: those with a hit (about 21% of all), similar ones and a draw of the others.
# CHX counter: Cycloheximide Counterscreen for Small Molecule Inhibitors of Shiga Toxin. cell reporter, cycloheximide protein synthesis inhibition counterscreen. max response, %. hit rate 12% among 300,000. AID 2314, 2010; in the data active means max response mostly above about 13%, no sharp cut-off; inactive means mostly below about 14%; further: read at 38.3 µM for the half of the compounds with a filed dose; 0% is about no effect
# Shiga inhibitor: A qHTS for Small Molecule Inhibitors of Shiga Toxin; Vero cells, Shiga toxin protein synthesis inhibition reporter; inhibition, % at 38.7 µM; hit rate 9.2% among 290,000; in the data active means inhibition mostly above about 28%, no sharp cut-off; inactive means mostly below about 43%; further: 0% is about no effect
# Pf growth 48h: Primary qHTS for delayed death inhibitors of the malarial parasite plastid, 48 hour incubation; P. falciparum luciferase growth in erythrocytes, 48 h; Potency, µM (doses to about 28.7 µM), inactives show at the highest dose activity change, negative = inhibition, usual class: inhibitors; hit rate 5.9% among 310,000; further: potency means the concentration at half of the fitted maximal effect; on the % scale 0 is the no-effect control and ±100 the full control effect
#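 Luciferase-expressing parasites in RBCs, 2% Hct / 0.1% parasitemia final; RPMI 1640 + 0.5% Albumax; 37 C, 5% CO2, one generation; luminescence read-out, lower signal = inhibition.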
# NS1 inh: qHTS Assay for Inhibitors of Influenza NS1 Protein Function | Potency, µM (top dose mostly 46.1 µM), without a hit: at the top dose activity, positive = more growth | hit rate 0.4% among 270,000 | AID 2326, 2010; calls by dose curve; further: potency means the concentration at half of the fitted maximal effect; actives are rising curves; nearly all actives have a fitted effect of over 50% in size
#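 A cell-based growth assay was used: compounds that relieve NS1-induced slow growth of budding yeast raise OD600. Assay medium was yeast nitrogen base with ammonium sulphate and -URA supplement, pH 6.0, with 2% galactose.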
# Pf growth 96h: Primary qHTS for delayed death inhibitors of the malarial parasite plastid, 96 hour incubation. hit rate 6.9% among 320,000. Potency, µM (series often up to 28.7 µM), for the others: top-dose activity change, negative = inhibition, hits mostly inhibitors. P. falciparum luciferase reporter growth, 96 h. AID 504834, 2011; further: potency means the concentration at half of the fitted maximal effect; on the % scale 0 is the no-effect control and ±100 the full control effect
#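 Infected RBCs, 2% Hct / 0.05% parasitemia final; luciferase-reporter P. falciparum; cpd 96 h, 37 C, 5% CO2; luciferase detection reagent; luminescence.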
# SARS PLP yeast: qHTS of Yeast-based Assay for SARS-CoV PLP; hit rate 0.19% among 330,000; S. cerevisiae expressing SARS-CoV PLpro, growth rescue; Potency, µM (doses to about 32.9 µM), without a hit: at the highest dose activity, positive = growth rescue, usual class: activators; calls by dose curve; further: potency means the concentration at half of the fitted maximal effect; 0% is about no effect; nearly all actives have a fitted effect of over 55% in size
# * hit, by the source's call; ? = inconclusive; nt = no result given; [ ] = remark or other dose. Unless noted, the call rests on the fitted dose curve; in most records, active means well fitted inhibition curve with a large enough effect; inconclusive means small, poorly fitted or top-dose-only effect, or another doubt; inactive means no such curve, though single readings can be large or run the other way.
SMILES,CHX counter,Shiga inhibitor,Pf growth 48h,NS1 inh,Pf growth 96h,SARS PLP yeast
CCn1c(=O)c(C(=O)NCc2ccccc2)c(O)c2ccccc21,-2.4,-1.9,?,-1.2%,111.7%,-4.6%
O=C(CNc1cc(S(=O)(=O)N2CCOCC2)ccc1NCC1CCCO1)Nc1ccc(F)c(F)c1 (stereo unspecified),-0.8,27.2,?,15.9%,?,4.1%
CCOC(=O)/C(=N\Nc1ccccc1[N+](=O)[O-])c1csc(N)n1,21.4*,35.6,2.7%,4.0%,34.1%,-1.1%
O=C(CNC(=O)c1cccs1)NC1=NCCS1,41.9*,21.1*,133.3%,6.1%,34.9%,2.0%
Cc1ccsc1C(=O)OCc1nc2ccccc2c(=O)[nH]1,58.3*,61.1*,58.1%,-56.0%,nt,-15.8%
CC(=O)NC(Cc1ccc(N(CCCl)CCCl)cc1)C(=O)O (stereo unspecified),-1.2,4.0,-29.8%,10.5%,?,26.4%
COC(=O)C(F)(F)Sc1c(C)[nH]c2ccccc12,-1.0,-7.3,-4.6%,-87.9%,?,-40.6%
CCCc1cc(C(=O)Nc2ccccc2C(=O)OC)no1,-3.0,11.6,4.1%,-16.4%,11.7µM*,-2.2%
Cc1ncc(CO)c(/C=N/NC(=O)c2cc(O)c(O)c(O)c2)c1O,-4.8,2.0,2.62µM*,nt,?,?
O=C1CN(C(=O)c2ccccc2)c2ccccc2N1,-1.3,-11.6,2.5%,-1.6%,nt,3.3%
O=C(NCCCN1CCOCC1)c1cn(-c2ccccc2)nc1-c1cccs1,-0.1,-8.6,nt,-0.7%,-28.2%,3.7%
Cn1cccc1CC(=O)N/N=C/c1cccc2ccccc12,22.1*,33.1*,?,20.3%,-13.0%,-3.6%
CCCOc1ccccc1Nc1nnc(C)c(=O)[nH]1,-2.1,-12.0,15.3%,-2.9%,13.1µM*,3.5%
CCOc1ccc(-n2c(SCc3ccc(C(=O)OC)o3)nc3c(c2=O)SCC3)cc1,-3.1,-12.5,?,-53.7%,nt,?
O=C(NCCOc1ccccc1)C1CCC(=O)N(CCN2CCOCC2)C1 (stereo unspecified),-1.5,-4.2,21.4%,-1.4%,?,-4.4%
CC(NC(=O)Nc1ccc(Cl)cc1)C1CCCO1 (stereo unspecified),8.1,20.0*,72.8%,3.8%,?,0.9%
CCN(CC)c1ccc(C=Nc2ccc(C)cc2)c(O)c1,1.1,5.9,5.2%,1.1%,11.1%,-6.2%
O=[N+]([O-])c1ccc(Oc2ccc(-c3cnc4ccccc4n3)cc2[N+](=O)[O-])cc1,21.0*,39.9*,47.8%,-0.2%,-4.7%,24.2%
Cc1ccc(NC(=O)CN2C(=O)N/C(=C/c3ccc4c(c3)OCCO4)C2=O)cc1,-1.8,-4.5,24.3%,12.8%,12.9%,1.6%
O=C(OCc1nnc(-c2ccc(Cl)cc2)o1)C12CC3CC(CC(O)(C3)C1)C2,38.8*,118.3*,308.9%,nt,203.2%,-0.1%
Cc1ccccc1NS(=O)(=O)c1cc2c3c(c1)C(C)C(=O)N3CCC2 (stereo unspecified),7.3,-2.2,-6.1%,11.4%,?,-1.8%
N#Cc1ccc(Nc2nn3c(=O)c4ccccc4nc3s2)cc1,nt,nt,11.3%,nt,3.4%,nt
COc1cc(OC)c(OC)cc1CNC(C)C(O)c1ccccc1 (stereo unspecified),-4.2,-12.4,-13.5%,3.2%,-19.3%,-0.2%
COC(=O)C1=C(c2cccc(OCc3ccccc3)c2)C[C@@H]2CC[C@H]1N2C(=O)NCc1ccc(F)cc1,nt,nt,11.7µM*,nt,9.28µM*,-4.0%
O=C(Cc1ccc(S(=O)(=O)N2CCOCC2)s1)Nc1ccc(S(=O)(=O)N2CCCCC2)cc1,nt,nt,?,nt,?,5.5%
SMILES,CHX counter,Shiga inhibitor,Pf growth 48h,NS1 inh,Pf growth 96h,SARS PLP yeast
O=C(c1ccco1)c1cn(CC(=O)N2CCCCC2)c2ccccc12,-2.4,5.1,24.9%,-10.6%,1.65µM*,1.8%
COc1ccc(S(=O)(=O)N2CCCCC2)cc1NC(=O)Cn1cnc2c1c(=O)n(C)c(=O)n2C,nt,nt,nt,nt,nt,-0.8%
O=S1(=O)N(CCN2CC=C(c3c[nH]c4cc(F)ccc34)CC2)c2cccc3c2N1CCC3,nt,nt,1.17µM*,?,0.928µM*,-4.8%
COc1ccc(-c2cc(=O)oc3c(C)c(OC(C)C(=O)Nc4ccc(CN5CCOCC5)cc4)ccc23)cc1 (stereo unspecified),-1.6,-4.1,7.38µM*,4.7%,3.7µM*,-3.7%
O=C(CCc1nnc(Cc2c[nH]c3ccccc23)o1)NC(C1CC1)C1CC1,9.7,-18.9,?,-2.6%,34.8%,-0.6%
COc1ccc(-n2nc3c(c2NC(=O)CCCCl)CSC3)cc1,16.4*,28.1,?,2.7%,?,-3.9%
O=C1C2CC=C(Cl)CC2C(=O)N1CCCCCCN1C(=O)C2CC=C(Cl)CC2C1=O (stereo unspecified),1.3,-12.7,nt,11.2%,11.7µM*,11.8%
COc1cc(Cl)ccc1NC(=O)COc1ccccc1C(=O)NN,10.9,-11.0,?,12.1%,?,-3.6%
CCN(CC)c1ccc(S(=O)(=O)N(CC)CC)cc1NC(=O)C1CCCC1,1.3,7.4,14.7µM*,2.1%,?,-0.2%
CC(C)C(C(=O)O)N1C(=O)/C(=C/c2ccc(Br)cc2)SC1=S (stereo unspecified),26.8*,20.7*,nt,nt,nt,nt
CNC(=O)NC(=O)Cn1cnc2sc(-c3ccccc3)cc2c1=O,-2.5,21.8,35.9%,-4.0%,68.4%,0.6%
COc1c(S(=O)(=O)N2CCN(C)CC2)ccc(Cl)c1Cl,1.8,-9.6,?,9.2%,-65.0%,6.4%
O=C(Nc1ccc(Br)cc1Br)C1CC(=O)N(Cc2ccccc2)C1 (stereo unspecified),-2.9,-2.7,3.1%,-4.2%,13.1%,1.9%
CC(NCc1ccc(Cl)cc1Cl)C(O)c1ccccc1 (stereo unspecified),21.1,43.4,1.04µM*,-9.0%,1.47µM*,3.0%
CSc1ncc(CN2CCCC(C(=O)c3ccc(C(C)(C)C)cc3)C2)cn1 (stereo unspecified),21.9*,37.1,?,-8.4%,-14.7%,2.7%
CC(CCCC(C)(C)O)NCc1cn[nH]c1-c1ccc2c(c1)OCO2 (stereo unspecified),1.3,-1.1,0.0%,1.2%,?,0.3%
CCCn1c(O)c(N=NC(=O)c2cccnc2)c2cc(Br)ccc21,4.0,-8.6,5.86µM*,-30.9%,5.86µM*,-2.7%
CC1=C(C)CC(C(=O)Nc2ccc3c(c2)OCO3)C(C(=O)O)C1 (stereo unspecified),28.5*,40.7*,20.2%,0.3%,15.4%[1.15 µM],-0.2%
Cc1nn(C(=O)c2ccco2)c(C)c1Br,-6.4,-22.4,nt,2.8%,nt,-1.8%
